Assay outcomes from PubChem.
A selection: hits, their analogues and other compounds. The true share with any hit is near 4.2%.
RecA splice inh: blocks M. tuberculosis RecA intein splicing | P9WHJ3 | AID 2221 | inhibition, % (no concentration beside the values) | hit rate 0.75% among 290,000 | cell-free RecA intein splicing, fluorescence; in the data active = inhibition above about 30%
Mtb FBA inh: inhibits M. tuberculosis FBA enzyme; hit rate 2.3% among 360,000; inhibition, % at 1 µM; AID 588726; P9WQA3; purified M. tuberculosis FBA, fluorescence read-out; in the data active = inhibition above about 27%
CCHF vOTU inh: blocks the CCHF virus ovarian tumor domain protease. CCHFV vOTU protease, Pep-AMC fluorescence. inhibition, % at 11.5 µM. hit rate 0.55% among 370,000
GDH-TPI counter: GDH-TPI coupled enzyme inhibition counter-screen | GDH-TPI coupled enzyme counterscreen, NADH absorbance | inhibition, % at 4.8 µM | hit rate 1.2% among 360,000 | AID 588335
A number is an active result; . = inactive; / = no result shown; + = active, no number. Cut-off read from the data, not from the text of the source, unless noted: active = inhibition above about 30%; inactive = the rest.

SMILES	RecA splice inh	Mtb FBA inh	CCHF vOTU inh	GDH-TPI counter
Cc1c(NC(=O)C(C)NCC2CCCO2)c(=O)n(-c2ccccc2)n1C (centres undefined)	.	+	.	.
COCCN1CCn2c(nc3cc(NC(=O)NC4CCCCC4)ccc32)C1	/	94	.	.
Cc1cc(=O)n(C)c2ccccc12	.	.	.	.
CCOc1ccc(-n2c(SCC(=O)Nc3cccc4ccccc34)nnc2-c2ccncc2)cc1	/	/	.	/
Cc1c(/C=N/NC(=O)c2cccnc2)c2ccccn2c1C(=O)c1ccc(F)cc1	.	/	/	/
COc1ccc(-n2nnc3c(SC(C(C)=O)C(=O)N(C)C)ncnc32)cc1 (centres undefined)	.	.	.	32
Cc1ccc2nc(-c3ccc(N4C(=O)CC(N5CCC(C(N)=O)CC5)C4=O)cc3)sc2c1 (centres undefined)	.	/	/	/
Cc1c(C(=O)N2CCN(CCc3ccccn3)CC2)oc2ccc(Cl)cc12	.	.	.	.
Cc1oc2c(O)c(O)ccc2c(=O)c1-c1ccccc1	.	.	.	.
CC(C)n1c(=O)c2ccccc2n1Cc1cn(Cc2cccs2)nn1	/	152.3	.	/
O=c1ccc2cc(O)c(O)cc2o1	.	115	.	.
CC(=O)c1cccc(Nc2cc(C)nc3c(C)cccc23)c1	.	.	.	.
Cc1ccc2cc(C3C(C#N)=C(N)Oc4c3ccc3cccnc43)c(=O)[nH]c2c1 (centres undefined)	.	.	/	34.5
Cc1cc(NC(=O)COC(=O)c2ccccc2NCCO)no1	/	127.5	.	.
COc1cc(C=O)ccc1OC(=O)Nc1ccccc1	.	.	.	51.7
CN(C)/C=N/c1sc2c(c1C#N)CC(C)(C)NC2(C)C	.	.	.	35.8
CC1CCC(NC(=O)c2ccc3c(c2)S(=O)(=O)c2ccccc2C3=O)CC1 (centres undefined)	.	.	.	.
COc1cc(/C=N/Nc2ncnc3sc4c(c23)CCC4)ccc1O	/	.	.	47
CN(CC(=O)Nc1ccccc1Cl)CC(=O)Nc1cccc2ccccc12	/	.	.	.
COCCNC(=O)NC12CC3CC(CC(C3)C1)C2	.	.	.	.
Cc1ccc(OCC(=O)N/N=C\c2c(C)n(C)c3ccccc23)c([N+](=O)[O-])c1	.	.	/	31
COC(=O)CCC1NC(=O)C(Cc2c[nH]c3ccccc23)NC(=O)C2CC(=O)OC(C)C(NC(=O)C(C)NC(=O)C3CCCN3C(=O)C3CCCN3C(=O)C(C)NC(C)=O)C(=O)NC(CC(C)C)C(=O)NC(CCCCNC(=O)CCC(C(=O)NC(Cc3ccc(O)cc3)C(=O)O)NC1=O)C(=O)NC(Cc1c[nH]c3ccccc13)C(=O)N1CCCC1C(=O)NC(CO)C(=O)N2 (centres undefined)	/	/	.	/
N#C/C(=C\Nc1ccc2c(c1)OCCO2)C(=O)NCc1ccco1	.	.	.	44
CN1N=C(C(=O)N=c2sc3ccccc3n2C)CCC1=O	/	.	.	49.0
C=CC(=O)N1C/C(=C/c2ccccc2)C(=O)/C(=C\c2ccccc2)C1	/	.	.	31.6
SMILES	RecA splice inh	Mtb FBA inh	CCHF vOTU inh	GDH-TPI counter
Cc1cc(=O)oc2cc(OC(=O)C3CCN(C(=O)c4ccc(F)cc4)CC3)ccc12	.	148	.	.
CN(Cc1ccccc1)C(=O)OCc1cn(Cc2ccc(F)c(F)c2)nn1	/	/	.	/
CCOC(=O)[C@]12CCCC=C1N(Cc1ccc3c(c1)OCO3)C(=O)[C@H](CC(=O)N1CCC(c3ccccc3)CC1)C2	/	/	.	/
CNc1cncc(-c2cccc(OC)c2F)n1	/	+	.	.
COCCCn1c(N)c(C(=O)OC(C)COC)c2nc3ccccc3nc21 (centres undefined)	.	+	.	.
CCS(=O)(=O)c1nc(S(=O)(=O)c2ccc(C)cc2)c(N2CCCC2)s1	.	.	.	34.0
N#Cc1c(C(F)(F)F)cc(=O)n2c1[nH]c1ccccc12	.	+	.	.
Nn1c(SCc2c(Cl)cccc2Cl)nnc1-c1n[nH]c2c1CCC2	/	/	.	/
COC(=O)[C@]12C[C@H](CC(=O)N3CCCCC3)C(=O)N(Cc3ccccc3)C1=C[C@H](C(C)C)O[C@@H]2C1CC1	/	/	.	/
O=[N+]([O-])c1cc([N+](=O)[O-])c(N2CCCCCC2)cc1NCCO	.	.	.	34
Nc1ccc(-c2nc3ccccc3s2)cn1	.	+	.	.
COc1ccc(-n2nc3cc(C)c(N)cc3n2)cc1Cl	.	.	.	36
Cc1c(/C=N/NC(=O)COc2ccccc2[N+](=O)[O-])c2ccccc2n1C	.	.	.	34
O=S(=O)(NCCCCNS(=O)(=O)c1c(F)cccc1F)c1ccc2c(c1)OCCO2	/	.	.	.
COc1cc(/C=C/c2[nH]c(=O)[nH]c(=O)c2[N+](=O)[O-])cc(OC)c1O	.	.	.	30.8
O=C(CSc1nnc(-c2ccccc2F)n1Cc1ccco1)Nc1ccccc1-c1ccccc1	/	/	.	/
O=C(NC1CCCCC1)N(Cc1cc2cc3c(cc2[nH]c1=O)OCCO3)CC1CCCO1 (centres undefined)	.	.	.	36
COc1ccc(C2CC(=O)C3=C(C2)Nc2ccccc2N(C(C)=O)C3c2ccco2)cc1 (centres undefined)	.	.	.	47
COc1ccc(CNC(=O)C(C)Sc2nc3ccccc3c(=O)n2CCCN2CCOCC2)cc1 (centres undefined)	.	.	.	.
Cc1cccc(CN2C(=O)N/C(=C/c3cc(C)n(-c4cc(C)ccn4)c3C)C2=O)c1	.	.	/	31.4
N#CC(C#N)=NNc1ccc(S(=O)(=O)N2CCCC2)cc1	30	.	.	.
CCN(CC)CC(O)CNc1ccnc2c(Cl)ccc(Cl)c12 (centres undefined)	/	.	.	.
CS(=O)(=O)c1ccc(Cl)c(NC(=O)CCN2C(=O)NC3(CCCC3)C2=O)c1	/	.	.	.
O=c1ccc2cc3ccoc3cc2o1	/	.	.	.
Cc1ccc(-n2nc(C)c(NS(=O)(=O)c3ccccc3)c2C)cc1C	.	.	.	.
SMILES	RecA splice inh	Mtb FBA inh	CCHF vOTU inh	GDH-TPI counter
COc1cc(C(=O)Nc2cccc(NC(=O)c3cccs3)c2)cc(OC)c1OC	.	.	.	.
CN(C)c1ccc(C=NC(CO)C(O)c2ccc([N+](=O)[O-])cc2)cc1 (centres undefined)	.	.	.	38.4
O=C(NCc1ccc2c(c1)OCO2)c1ccccc1Cl	.	.	.	.
CCN(CC)C(=O)[C@H]1C[C@H](CC(=O)NCc2ccc(OC)c(OC)c2)C(=O)N2CCc3c([nH]c4ccc(Cl)cc34)[C@]12C	/	.	.	.
Cc1c(C(=O)N/N=C/c2ccc(N3CCOCC3)cc2)nc2ccccn12	/	.	.	31.2
COCCCNC(=O)c1cc2cc3cc(OC)ccc3nc2o1	.	121.5	.	.
COC(=O)C(NC(=O)c1ccccc1C(=O)O)c1ccc2ccccc2c1 (centres undefined)	.	.	.	.
Cc1ccc(S(=O)(=O)CC(CN2CCOCC2)N2CCOCC2)cc1 (centres undefined)	.	.	.	.
Cc1ccc2cc3cc(C(=O)NCCC(C)C)oc3nc2c1	.	.	.	.
COCCN1CCn2c(nc3cc(NC(=O)c4ccc(OC)cc4)ccc32)C1	.	.	.	.
O=C(NCc1cc(F)ccc1F)C1CCC(=O)N(C2CCCCCC2)C1 (centres undefined)	.	.	.	.
CCOC(=O)C1=C(CS(=O)(=O)c2ccccc2)NC(=O)NC1c1cc(OC)c(O)c(OC)c1 (centres undefined)	.	.	.	.
COc1ccc(CC(=O)Nc2cc(Cl)ccc2C(=O)O)cc1	.	.	.	.
COc1c(C)cc(C(O)c2ncc(-c3ccccc3C(F)(F)F)[nH]2)cc1C (centres undefined)	/	.	.	.
CCCCN(C)CCNC(=O)c1cc2cc3ccc(OC)cc3nc2o1	.	+	.	.
CC(C)N1CC=C2C(C#N)=C(N)C(C#N)(C#N)C(c3ccccc3)C2C1 (centres undefined)	.	+	.	.
Cc1cc(=O)oc2cc(OCC(=O)NCCN3CCOCC3)ccc12	.	.	.	.
COP(=O)(OC)c1nc(-c2cccc3ccccc23)oc1NCCc1ccccc1	.	+	.	.
